Experiment [1] has as its target ALK tyrosine kinase receptor (Homo sapiens) (UniProt Q9UM73). Conditions: at 10 µM.
For experiment [2], the target named is T1, Activin receptor type-1B (Homo sapiens) (UniProt P36896).
T1 sequence (whole entry): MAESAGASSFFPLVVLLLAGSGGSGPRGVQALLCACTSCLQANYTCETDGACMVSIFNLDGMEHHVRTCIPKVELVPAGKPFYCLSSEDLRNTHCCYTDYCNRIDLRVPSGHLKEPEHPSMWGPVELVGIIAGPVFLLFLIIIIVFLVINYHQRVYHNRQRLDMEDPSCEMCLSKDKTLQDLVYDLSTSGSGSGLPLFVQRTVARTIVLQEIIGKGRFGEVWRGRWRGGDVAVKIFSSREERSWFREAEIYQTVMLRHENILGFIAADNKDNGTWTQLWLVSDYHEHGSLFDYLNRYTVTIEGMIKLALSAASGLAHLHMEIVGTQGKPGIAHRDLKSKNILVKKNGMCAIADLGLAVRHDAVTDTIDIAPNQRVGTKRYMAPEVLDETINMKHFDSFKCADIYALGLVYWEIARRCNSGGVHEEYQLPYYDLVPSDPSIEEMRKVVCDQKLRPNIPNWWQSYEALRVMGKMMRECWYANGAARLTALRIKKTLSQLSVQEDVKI
Conditions: at 1 µM.

Experiment [3] deals with T1, Activin receptor type-1B (Homo sapiens). Particulars: at 10 µM.
Experiment [4] addresses T2, AMP-activated protein kinase (AMPK) alpha-1/beta-1/gamma-1 (Homo sapiens) (UniProt P54619+Q9Y478+Q13131). Conditions: at 10 µM.
For experiment [5], the target named is T3, AMP-activated protein kinase, AMPK (Homo sapiens) (UniProt P54646+O43741+P54619+Q9UGJ0+Q9Y478+Q13131+Q9UGI9). Conditions: at 10 µM.
The target of experiment [6] is T4, NUAK family SNF1-like kinase 1 (Homo sapiens) (UniProt O60285).
T4 sequence (whole entry): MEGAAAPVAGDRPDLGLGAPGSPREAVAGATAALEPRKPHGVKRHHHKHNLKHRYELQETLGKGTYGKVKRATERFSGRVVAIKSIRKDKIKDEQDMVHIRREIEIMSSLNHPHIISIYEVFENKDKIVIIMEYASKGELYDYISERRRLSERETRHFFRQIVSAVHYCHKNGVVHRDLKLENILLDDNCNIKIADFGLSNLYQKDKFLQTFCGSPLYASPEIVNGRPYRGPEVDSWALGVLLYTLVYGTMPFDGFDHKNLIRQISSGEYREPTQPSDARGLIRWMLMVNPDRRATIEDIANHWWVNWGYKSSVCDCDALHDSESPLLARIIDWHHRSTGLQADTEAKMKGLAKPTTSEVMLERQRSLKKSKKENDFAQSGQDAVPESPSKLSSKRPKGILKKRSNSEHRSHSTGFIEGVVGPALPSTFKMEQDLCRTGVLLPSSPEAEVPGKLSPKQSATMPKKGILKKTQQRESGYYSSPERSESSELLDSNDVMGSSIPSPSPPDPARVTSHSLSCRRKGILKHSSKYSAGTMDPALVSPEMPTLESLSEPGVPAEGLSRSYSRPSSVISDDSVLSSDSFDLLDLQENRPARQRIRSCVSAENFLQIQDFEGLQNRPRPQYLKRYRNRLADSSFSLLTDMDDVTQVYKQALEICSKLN
Particulars: at 10 µM.

Experiment [7] deals with T5, Mitogen-activated protein kinase kinase kinase 5 (Homo sapiens) (UniProt Q99683).
T5 sequence (whole entry): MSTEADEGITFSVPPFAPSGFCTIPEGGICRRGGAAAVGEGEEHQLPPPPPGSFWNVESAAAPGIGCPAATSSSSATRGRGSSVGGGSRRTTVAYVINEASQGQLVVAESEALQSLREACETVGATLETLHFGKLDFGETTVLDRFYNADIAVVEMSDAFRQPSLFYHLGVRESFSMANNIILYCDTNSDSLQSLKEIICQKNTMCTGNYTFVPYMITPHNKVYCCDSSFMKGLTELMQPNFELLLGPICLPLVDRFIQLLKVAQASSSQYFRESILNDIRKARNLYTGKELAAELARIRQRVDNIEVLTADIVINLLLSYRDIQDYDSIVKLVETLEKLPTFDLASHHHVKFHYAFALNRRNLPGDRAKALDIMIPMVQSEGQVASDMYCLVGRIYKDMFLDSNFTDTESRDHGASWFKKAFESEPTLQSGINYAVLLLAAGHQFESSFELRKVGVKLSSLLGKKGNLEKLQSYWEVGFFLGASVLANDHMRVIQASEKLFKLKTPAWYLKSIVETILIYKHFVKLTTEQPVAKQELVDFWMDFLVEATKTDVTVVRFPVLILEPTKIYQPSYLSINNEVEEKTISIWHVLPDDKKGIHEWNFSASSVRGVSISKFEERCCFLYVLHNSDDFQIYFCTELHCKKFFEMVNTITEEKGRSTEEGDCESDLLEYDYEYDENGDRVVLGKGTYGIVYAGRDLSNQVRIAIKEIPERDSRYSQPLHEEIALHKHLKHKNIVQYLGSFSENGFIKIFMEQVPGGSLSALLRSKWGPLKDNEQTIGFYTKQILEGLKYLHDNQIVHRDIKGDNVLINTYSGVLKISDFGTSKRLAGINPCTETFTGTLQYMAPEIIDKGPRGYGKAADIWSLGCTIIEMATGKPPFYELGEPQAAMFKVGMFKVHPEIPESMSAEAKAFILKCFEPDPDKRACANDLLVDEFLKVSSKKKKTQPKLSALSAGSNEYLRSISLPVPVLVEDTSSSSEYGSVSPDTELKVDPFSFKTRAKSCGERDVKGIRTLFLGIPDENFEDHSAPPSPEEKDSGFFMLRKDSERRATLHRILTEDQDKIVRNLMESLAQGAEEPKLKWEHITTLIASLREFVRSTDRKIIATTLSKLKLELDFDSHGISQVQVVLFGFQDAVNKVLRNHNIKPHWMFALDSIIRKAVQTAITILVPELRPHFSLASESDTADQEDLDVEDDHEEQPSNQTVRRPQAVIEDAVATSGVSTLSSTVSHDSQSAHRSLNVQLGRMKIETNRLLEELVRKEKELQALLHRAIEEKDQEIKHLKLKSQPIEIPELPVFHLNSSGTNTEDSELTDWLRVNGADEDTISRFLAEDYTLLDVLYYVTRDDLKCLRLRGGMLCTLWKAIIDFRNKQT
Conditions: at 1 µM.

The target in experiment [8] is Platelet-derived growth factor receptor alpha (Homo sapiens) (UniProt P16234). Conditions: at 1 µM.
For experiment [9] the target is unchanged. Particulars: at 10 µM.
In experiment [10] the target is Platelet-derived growth factor receptor beta (Homo sapiens) (UniProt P09619). Conditions: at 1 µM.
For experiment [11] the target is unchanged. Conditions: at 10 µM.
The target in experiment [12] is cAMP-dependent protein kinase catalytic subunit alpha (Homo sapiens) (UniProt P17612). Conditions: at 1 µM.
Experiment [13] has the same target. Particulars: at 10 µM.
Experiment [14] deals with RAC-gamma serine/threonine-protein kinase (Homo sapiens) (UniProt Q9Y243). Particulars: at 1 µM.
For experiment [15], the target named is T2, AMP-activated protein kinase (AMPK) alpha-1/beta-1/gamma-1 (Homo sapiens). Conditions: at 1 µM.
The target in experiment [16] is T3, AMP-activated protein kinase, AMPK (Homo sapiens). Particulars: at 1 µM.
Experiment [17] has as its target T6, 3-phosphoinositide-dependent protein kinase 1 (Homo sapiens) (UniProt O15530).
T6 sequence (whole entry): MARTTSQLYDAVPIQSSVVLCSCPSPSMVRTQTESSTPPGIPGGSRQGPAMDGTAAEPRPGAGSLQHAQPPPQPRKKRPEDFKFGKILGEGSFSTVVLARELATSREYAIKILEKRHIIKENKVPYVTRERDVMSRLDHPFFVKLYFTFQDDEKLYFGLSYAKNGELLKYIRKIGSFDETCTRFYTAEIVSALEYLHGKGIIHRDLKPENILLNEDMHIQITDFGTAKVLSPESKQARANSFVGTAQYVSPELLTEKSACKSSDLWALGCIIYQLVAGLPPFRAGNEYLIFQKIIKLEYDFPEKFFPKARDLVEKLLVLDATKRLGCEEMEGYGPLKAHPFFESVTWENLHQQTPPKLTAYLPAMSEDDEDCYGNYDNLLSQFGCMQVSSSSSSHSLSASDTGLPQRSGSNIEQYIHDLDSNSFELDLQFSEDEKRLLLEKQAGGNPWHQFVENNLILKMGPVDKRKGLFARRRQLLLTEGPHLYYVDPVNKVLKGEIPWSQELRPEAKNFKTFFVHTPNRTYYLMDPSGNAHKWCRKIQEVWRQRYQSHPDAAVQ
Particulars: at 1 µM.

Experiment [18] addresses T6, 3-phosphoinositide-dependent protein kinase 1 (Homo sapiens). Particulars: at 10 µM.
Experiment [19] deals with RAC-gamma serine/threonine-protein kinase (Homo sapiens) (UniProt Q9Y243). Conditions: at 10 µM.
Experiment [20] deals with T4, NUAK family SNF1-like kinase 1 (Homo sapiens). Conditions: at 1 µM.

Platelet-derived growth factor receptor alpha (Homo sapiens), sequence (P16234 whole entry): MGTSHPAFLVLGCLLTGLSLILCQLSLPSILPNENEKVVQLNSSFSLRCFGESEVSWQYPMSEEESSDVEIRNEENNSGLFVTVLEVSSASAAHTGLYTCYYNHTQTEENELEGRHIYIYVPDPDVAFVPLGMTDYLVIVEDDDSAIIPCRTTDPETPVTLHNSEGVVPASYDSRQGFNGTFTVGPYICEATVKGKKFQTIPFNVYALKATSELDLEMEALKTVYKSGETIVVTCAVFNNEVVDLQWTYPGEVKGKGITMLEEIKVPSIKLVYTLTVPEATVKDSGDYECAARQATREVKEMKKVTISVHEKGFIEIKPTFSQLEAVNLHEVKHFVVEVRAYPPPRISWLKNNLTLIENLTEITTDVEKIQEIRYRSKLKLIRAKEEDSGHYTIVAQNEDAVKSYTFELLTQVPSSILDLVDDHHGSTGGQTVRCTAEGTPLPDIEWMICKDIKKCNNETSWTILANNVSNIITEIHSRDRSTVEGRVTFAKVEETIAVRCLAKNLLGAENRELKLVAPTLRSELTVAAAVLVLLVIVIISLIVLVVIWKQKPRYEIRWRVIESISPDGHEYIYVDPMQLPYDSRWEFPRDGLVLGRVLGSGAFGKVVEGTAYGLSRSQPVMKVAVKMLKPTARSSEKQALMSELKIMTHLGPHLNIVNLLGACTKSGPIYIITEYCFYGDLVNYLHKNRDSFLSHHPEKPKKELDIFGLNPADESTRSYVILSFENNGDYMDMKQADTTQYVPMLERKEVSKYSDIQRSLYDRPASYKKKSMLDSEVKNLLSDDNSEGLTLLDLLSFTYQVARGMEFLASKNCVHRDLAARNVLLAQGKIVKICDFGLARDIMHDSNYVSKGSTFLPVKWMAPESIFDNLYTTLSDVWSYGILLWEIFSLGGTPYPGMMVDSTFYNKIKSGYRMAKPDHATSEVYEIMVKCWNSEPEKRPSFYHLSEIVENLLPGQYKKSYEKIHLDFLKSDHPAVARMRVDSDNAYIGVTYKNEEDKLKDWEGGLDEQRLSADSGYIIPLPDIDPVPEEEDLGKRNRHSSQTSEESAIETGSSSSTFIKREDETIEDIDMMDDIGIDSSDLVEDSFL
RAC-gamma serine/threonine-protein kinase (Homo sapiens), sequence (Q9Y243 whole entry): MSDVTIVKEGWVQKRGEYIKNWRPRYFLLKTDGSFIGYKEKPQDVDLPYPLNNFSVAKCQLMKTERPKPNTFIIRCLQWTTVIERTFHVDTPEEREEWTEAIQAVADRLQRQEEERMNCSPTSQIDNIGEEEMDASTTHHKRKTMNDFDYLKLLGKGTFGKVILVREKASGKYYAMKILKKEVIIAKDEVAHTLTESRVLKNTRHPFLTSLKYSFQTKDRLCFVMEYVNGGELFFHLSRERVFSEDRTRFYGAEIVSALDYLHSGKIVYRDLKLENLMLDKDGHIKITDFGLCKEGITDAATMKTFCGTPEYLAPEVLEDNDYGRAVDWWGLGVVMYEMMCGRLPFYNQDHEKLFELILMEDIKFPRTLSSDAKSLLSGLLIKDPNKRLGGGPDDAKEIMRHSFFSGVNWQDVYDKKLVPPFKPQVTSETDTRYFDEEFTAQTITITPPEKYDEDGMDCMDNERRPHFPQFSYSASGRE
ALK tyrosine kinase receptor (Homo sapiens), sequence (Q9UM73 19-1620 limits assumed): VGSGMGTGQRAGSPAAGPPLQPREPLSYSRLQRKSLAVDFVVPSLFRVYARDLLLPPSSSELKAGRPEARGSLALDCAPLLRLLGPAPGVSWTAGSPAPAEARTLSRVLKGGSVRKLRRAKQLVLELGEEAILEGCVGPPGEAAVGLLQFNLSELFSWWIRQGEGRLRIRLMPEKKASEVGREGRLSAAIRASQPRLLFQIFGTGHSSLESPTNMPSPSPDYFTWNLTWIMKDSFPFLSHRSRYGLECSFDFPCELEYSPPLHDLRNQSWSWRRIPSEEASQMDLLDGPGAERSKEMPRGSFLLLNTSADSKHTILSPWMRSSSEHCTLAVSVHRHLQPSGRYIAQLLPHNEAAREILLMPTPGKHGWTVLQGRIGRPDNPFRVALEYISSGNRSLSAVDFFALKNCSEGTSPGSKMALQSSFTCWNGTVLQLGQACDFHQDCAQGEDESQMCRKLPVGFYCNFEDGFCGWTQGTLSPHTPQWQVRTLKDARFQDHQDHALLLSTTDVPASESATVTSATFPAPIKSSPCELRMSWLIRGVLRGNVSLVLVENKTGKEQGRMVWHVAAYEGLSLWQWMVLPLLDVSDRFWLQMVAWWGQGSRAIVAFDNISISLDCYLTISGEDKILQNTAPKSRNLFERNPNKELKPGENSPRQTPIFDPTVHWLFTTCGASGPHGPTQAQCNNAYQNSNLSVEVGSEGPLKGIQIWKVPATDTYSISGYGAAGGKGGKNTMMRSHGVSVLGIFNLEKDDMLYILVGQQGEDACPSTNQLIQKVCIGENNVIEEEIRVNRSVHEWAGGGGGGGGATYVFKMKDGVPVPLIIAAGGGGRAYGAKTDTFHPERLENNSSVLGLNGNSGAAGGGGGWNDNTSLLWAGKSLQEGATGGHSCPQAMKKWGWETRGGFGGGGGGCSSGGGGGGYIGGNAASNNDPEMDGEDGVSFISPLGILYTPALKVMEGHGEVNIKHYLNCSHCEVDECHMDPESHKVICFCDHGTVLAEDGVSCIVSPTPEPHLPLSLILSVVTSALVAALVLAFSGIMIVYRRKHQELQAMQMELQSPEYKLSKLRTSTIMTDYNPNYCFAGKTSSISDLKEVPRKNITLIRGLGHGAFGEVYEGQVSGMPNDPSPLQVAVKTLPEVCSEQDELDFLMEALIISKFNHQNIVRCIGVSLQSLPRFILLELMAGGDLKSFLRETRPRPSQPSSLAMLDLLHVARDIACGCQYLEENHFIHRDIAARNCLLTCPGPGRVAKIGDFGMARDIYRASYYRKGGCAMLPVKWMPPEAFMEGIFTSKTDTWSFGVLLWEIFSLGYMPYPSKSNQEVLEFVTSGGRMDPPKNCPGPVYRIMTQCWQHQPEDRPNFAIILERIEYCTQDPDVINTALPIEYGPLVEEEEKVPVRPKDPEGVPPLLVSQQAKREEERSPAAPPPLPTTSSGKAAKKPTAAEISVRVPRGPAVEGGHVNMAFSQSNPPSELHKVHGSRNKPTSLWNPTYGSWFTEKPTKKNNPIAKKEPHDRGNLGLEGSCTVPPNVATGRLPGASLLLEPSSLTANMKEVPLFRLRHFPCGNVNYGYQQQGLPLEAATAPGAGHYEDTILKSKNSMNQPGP
T2 sequence (P54619 whole entry): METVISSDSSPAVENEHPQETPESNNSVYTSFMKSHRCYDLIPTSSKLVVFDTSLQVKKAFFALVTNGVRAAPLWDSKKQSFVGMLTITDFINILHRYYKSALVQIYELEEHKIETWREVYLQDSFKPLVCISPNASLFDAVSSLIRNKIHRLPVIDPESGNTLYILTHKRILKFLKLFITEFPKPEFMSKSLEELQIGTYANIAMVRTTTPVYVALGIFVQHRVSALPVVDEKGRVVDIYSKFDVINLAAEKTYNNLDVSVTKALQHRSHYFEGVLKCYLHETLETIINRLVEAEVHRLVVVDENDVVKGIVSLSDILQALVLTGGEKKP
T2 sequence (Q13131 whole entry partner): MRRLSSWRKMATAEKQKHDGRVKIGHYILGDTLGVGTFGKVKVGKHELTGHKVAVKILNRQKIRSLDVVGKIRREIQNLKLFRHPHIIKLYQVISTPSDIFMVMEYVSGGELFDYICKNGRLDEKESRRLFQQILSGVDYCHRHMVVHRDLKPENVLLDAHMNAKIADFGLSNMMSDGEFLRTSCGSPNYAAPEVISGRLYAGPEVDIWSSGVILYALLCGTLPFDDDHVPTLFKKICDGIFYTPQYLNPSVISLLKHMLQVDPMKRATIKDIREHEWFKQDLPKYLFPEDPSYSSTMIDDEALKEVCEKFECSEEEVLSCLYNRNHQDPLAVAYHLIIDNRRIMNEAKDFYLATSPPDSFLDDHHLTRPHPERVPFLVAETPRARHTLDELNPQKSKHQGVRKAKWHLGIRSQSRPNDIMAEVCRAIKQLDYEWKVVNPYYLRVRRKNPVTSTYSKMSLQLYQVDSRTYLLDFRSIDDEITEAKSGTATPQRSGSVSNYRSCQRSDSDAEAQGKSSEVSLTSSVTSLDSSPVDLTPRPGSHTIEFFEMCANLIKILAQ
T2 sequence (Q9Y478 2-270 partner limits assumed): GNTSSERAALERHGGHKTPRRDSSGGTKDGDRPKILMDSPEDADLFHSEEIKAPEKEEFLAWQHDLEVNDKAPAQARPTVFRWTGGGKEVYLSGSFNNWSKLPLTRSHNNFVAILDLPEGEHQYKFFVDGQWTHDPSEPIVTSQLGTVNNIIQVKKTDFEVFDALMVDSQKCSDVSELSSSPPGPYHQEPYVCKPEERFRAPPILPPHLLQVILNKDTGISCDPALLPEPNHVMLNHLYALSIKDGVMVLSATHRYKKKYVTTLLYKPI

Regarding `COc1cc2ncnc(Nc3cccc(Cl)c3)c2cc1OC`, the residual activity in [1] turned out to be 107%; in experiment [2] it was 105%; in experiment [3] it was 101%; in experiment [4], 67%; in experiment [5], 74%; in [6], 52%. Moreover, the residual activity is 103% in experiment [7]; 104% in experiment [8]; 87% in [9]; 102% in [10]; 103% in [11]; 111% in [12]. Besides, the residual activity in experiment [13] turned out to be 101%; in [14] it was 112%.

Regarding `O=C(NC(NC(=S)Nc1ccc(F)c([N+](=O)[O-])c1)C(Cl)(Cl)Cl)C(c1ccccc1)c1ccccc1` (configuration not stated), the residual activity in [1] came to 97%; in experiment [2] it was 94%; in experiment [3], 103%; in experiment [15] it was 90%; in [4], 71%; in experiment [16] it was 89%. Also, the residual activity stood at 77% in [5]; 86% in [6]; 97% in [10]; 96% in experiment [11]; 103% in [17]; 87% in [18]. Besides, the residual activity in experiment [14] turned out to be 98%; in experiment [19] it was 69%.

In the case of `CCN(CC)CCNC(=O)c1c(C)[nH]c(/C=C2\C(=O)Nc3ccc(Cl)cc32)c1C`, the residual activity in experiment [1] amounted to 2%; in [2], 126%; in experiment [3], 99%; in experiment [15], 7%; in experiment [4], 3%; in experiment [16] it was 4%. Moreover, the residual activity in experiment [5] came to 4%; in experiment [20], 6%; in [6] it was 6%; in experiment [7], 60%; in experiment [8], 2%; in experiment [9], 1%. Moreover, the residual activity in [10] is 1%; in experiment [11], 1%; in [17], 78%; in experiment [18], 39%; in experiment [12], 81%; in experiment [14], 79%. Further, the residual activity in experiment [19] stood at 33%.

On to `NC(=O)c1ccc(-c2nc(-c3ccc4c(c3)OCCO4)c(-c3ccccn3)[nH]2)cc1`, for which the residual activity came to 52% in experiment [1]; 31% in experiment [2]; 0% in experiment [3]; 90% in experiment [15]; 92% in [4]; 91% in [6]. In addition, the residual activity came out at 98% in [7]; 75% in [11]; 92% in experiment [12]; 96% in experiment [13]; 98% in [14]; 94% in experiment [19].

For `COc1ccc(CNC(=O)Nc2ncc([N+](=O)[O-])s2)cc1`, the residual activity is 64% in experiment [1]; 109% in experiment [3]; 101% in experiment [10]; 100% in experiment [11]; 109% in experiment [12].

Turning to `CCN1/C(=C/C(C)=O)Sc2ccc(OC)cc21`, the residual activity was determined as 122% in experiment [2], 79% in [15] and 54% in experiment [4].

As to `O=S(=O)(NCCNC/C=C/c1ccc(Br)cc1)c1cccc2cnccc12`, the residual activity in [15] amounted to 52%; in experiment [4], 15%; in experiment [16], 60%; in experiment [5] it was 19%; in [20], 42%; in experiment [6] it was 11%. Further, the residual activity in experiment [12] was 2%; in experiment [13], 6%; in [14] it was 31%; in [19], 4%.

Turning to `COc1ccc(Cl)cc1NC(=O)Nc1cc(C)nc2ccccc12`, the residual activity amounted to 58% in experiment [1]; 88% in [15]; 78% in experiment [4]; 91% in experiment [5]; 94% in experiment [20]; 92% in experiment [6].

With `O=C1Nc2ccccc2/C1=C\c1c(Cl)[nH]c2ccccc12`, the residual activity in experiment [1] worked out at 49%; in [5], 58%; in experiment [6], 46%; in experiment [18], 85%.

Source of the values: ChEMBL document CHEMBL2218924, “A broad activity screen in support of a chemogenomic map for kinase signalling research and drug discovery” (Biochem J, 2013).
